From ChEMBL document CHEMBL4513216, “Probing the Open Global Health Chemical Diversity Library for Multistage-Active Starting Points for Next-Generation Antimalarials” (ACS Infect Dis, 2020)
The whole screen tested about 69,000 compounds, of which about 8,600 (12%) showed an effect of 50% or more. What follows is part of a selection rich in strong results, with near analogues and random picks from the rest.

Each compound was assayed on Plasmodium berghei (assay: Screen against P. berghei liver stage (PbLuc), transformed with Luciferase, at 10uM). Details: tested at 10 uM.
Format: functional, HepG2

| SMILES | INHIBITION [%] |
| --- | --- |
| CC(=O)NCCNC(=O)c1cnc(C(C)(C)C)s1 | 30.6 |
| Clc1cccc(-c2noc(CCN3CCN(c4ccncc4)CC3)n2)c1 | 61.8 |
| CC(=O)NC(C)c1ccc(OCC2CC2)c(F)c1 (centres undefined) | 26.8 |
| Cc1ccccc1CNc1ccc(S(N)(=O)=O)c(C(F)(F)F)c1 | 93.4 |
| CN(C)c1cc(C(=O)N2CCCCC2)ccn1 | 2.7 |
| CC(C)C1CN(C(=O)c2cc(=O)[nH]c(=O)[nH]2)CCC(=O)N1CC1CC1 (centres undefined) | 9.35 |
| Cc1nc(CN2CCCN(Cc3nccn3C(C)C)CC2)no1 | 29.7 |
| Cc1ccc(CN2CCCC3(CCCCN3S(C)(=O)=O)C2)s1 (centres undefined) | 14.9 |
| CN1CC[C@H]2OCC[C@@H](C(=O)NCc3ccco3)[C@@H]2C1 | 18.3 |
| O=C(CC1CCCC1)Nc1ccc(-n2cc(Cl)cn2)nc1 | -18.8 |
| CCn1c2c(ccc1=O)CC(NCc1cnn(C)c1)CC2 (centres undefined) | 12.2 |
| CC(C)N1CCC2(CCCN(c3nccc(C(F)(F)F)n3)C2)CC1 | -12.2 |
| CCc1nc2n(n1)CC(NCC(=O)Nc1cc(C(C)(C)C)no1)CC2 (centres undefined) | -13.5 |
| O=C(NC1CCCC1)c1cc(Cn2cnc3ccccc32)on1 | 5.8 |
| CCc1nc(C2CCCN2CCC(=O)N2CCc3ccccc32)no1 (centres undefined) | 46.2 |
| CCc1nccn1C1CCCN(C(=O)c2ccc3c(c2)OCCO3)C1 (centres undefined) | 52.5 |
| CCc1nccn1CC(=O)N1C[C@@H]2CC[C@H]1CN(S(=O)(=O)N(C)C)C2 | 17 |
| CCN1CC(=O)c2sc(NC(C)C)nc2C1 | 23.4 |
| Cc1nc(NC(=O)CN2CCOC(Cn3cccn3)C2)sc1C (centres undefined) | 60.4 |
| Cc1cccc(-n2cc3[nH]c(=O)[nH]n3c2=O)c1 | 36.3 |
| CS(=O)(=O)Cc1noc(CN2CCc3c(Cl)cccc3C2)n1 | 82.5 |
| Cc1cc(C(F)(F)F)nc(C2(C)CCCN2CC(N)=O)n1 (centres undefined) | 14.385 |
| CC(NC(=O)CCn1cccn1)c1ccc(-n2ccnn2)cc1 (centres undefined) | 10 |
| NC(=O)COc1ccc(CNCc2ccc(F)c(F)c2)cc1 | -33.2 |
| O=C(CCN1C[C@@H]2CC[C@H]1CN(c1ncccn1)C2)NCc1ccco1 | 6.67 |
| O=C(c1ccncc1F)N1C[C@@H]2CC[C@H]1CN(Cc1cccnc1)C2 | 22.7 |

| SMILES | INHIBITION [%] |
| --- | --- |
| c1coc(CN2CCCC3(COCCN(Cc4c[nH]nn4)C3)C2)c1 (centres undefined) | 4.92 |
| CCC(O)Cn1cc(C2=CCN(Cc3cc(O)nc(C)n3)CC2)cn1 (centres undefined) | 52 |
| Cc1cc(N2CCC(c3n[nH]c4nccnc34)CC2)ncn1 | 58.1 |
| Cc1noc(C2CCCN(Cn3cc(Br)cn3)C2)n1 (centres undefined) | -12.2 |
| CN(C)C(=O)c1cn2cc(-c3cccc(Cl)c3)n(CC3CC3)c(=O)c2n1 | 17.8 |
| Cc1cc(N2CCCCC2)c(C#N)c(C)n1 | 25.2 |
| O=C1CC(c2ccc(Cl)c(Cl)c2)c2c(n3ccsc3nc2=O)N1 (centres undefined) | 36.2 |
| CCc1cc(NC2CCS(=O)(=O)CC2)nc(N2CCCCC2)n1 | 23.3 |
| Cc1nn(CC(=O)NCc2cc3n(n2)CCCN(CC(C)C)C3)cc1Cl | 58.7 |
| O=C(NCCSC1CCCC1)c1cc(Cl)ccn1 | -45 |
| COc1cc(C)c(CN2CCC3(CC2)[C@H](O)C[C@@H]3OCCN)cc1C | 23.3 |
| Cn1nc(CN2CCCC2)c2c1CN(C(=O)c1cccnc1)CC2 | -31.3 |
| CN(CCO)CC1COCCN1C(=O)C1(c2cccs2)CCCC1 (centres undefined) | 14.9 |
| O=C(CCn1cccn1)N1C[C@H]2CC[C@@H](C1)N(Cc1ccccn1)C2=O | 8.47 |
| CS(=O)(=O)N1CC(=O)N(CCCc2ccccc2)CC(O)C1 (centres undefined) | 42.7 |
| Cn1cc(NC(=O)NCc2ccsc2)ccc1=O | 16.1 |
| c1nc2n(c1CN1CCOCC1)CCN(C1CCOC1)CC2 (centres undefined) | -52.3 |
| O=C(C1CC1)N1CCOC2(CCNCC2)C1 | 36.7 |
| Cc1ccc(CN2CC[C@H]3C[C@H](C(=O)N4CCCO4)O[C@@H]3C2)o1 | 38.5 |
| Cc1cc(CN2C[C@@H]3COC[C@@H](C(=O)N4CCCCO4)[C@@H]3C2)oc1C | 33.4 |
| C1CN(Cc2noc(C3CC3)n2)CCN(Cc2nnc(C3CC3)o2)C1 | 74.9 |
| Cc1nccn1CCCN1CCCC(c2nccn2C)C1 (centres undefined) | 34.2 |
| COc1cc2c(cc1CCC(=O)O)CCC2 | -5.7 |
| O=c1[nH]c2cn(-c3cccc(F)c3)c(=O)n2n1Cc1ccccc1Cl | 20.6 |
| CCNC(=O)CNCc1c(C(C)C)nn(C)c1N1CCOCC1 | 11.35 |
| O=C(CCOc1ccccc1F)N1CCCC1Cn1cccn1 (centres undefined) | 29.2 |

| SMILES | INHIBITION [%] |
| --- | --- |
| CCC=C(C)C(=O)NCc1ccc(OC)nc1 | -0.514 |
| CCCc1nc(N2CCC(CCO)CC2)c2cnn(C)c2n1 | 60 |
| O=C1NC2(CCN(C(=O)c3ccc(Cl)cc3)CC2)CC1c1ccccc1 (centres undefined) | 14 |
| COc1cc(CNCC(O)c2ccccc2F)cc2c1OCO2 (centres undefined) | -9.37 |
| Cc1nc(CN2CCc3ccc(S(N)(=O)=O)cc32)oc1C | -24 |
| CC(C)c1nnc2n1CCN(C(C)c1nnc(-c3cccs3)o1)C2 (centres undefined) | 21.1 |
| CNC(=O)[C@H]1CC[C@@H]2[C@@H](CCN2C(=O)N(C)C)O1 | 15.7 |
| CCN1CCO[C@@H]2CN(C(=O)c3cocn3)C[C@@H]2C1 | 18.7 |
| COCCC(=O)N1CCC2(CCCN2Cc2ccccc2)C1 (centres undefined) | -22.5 |
| COC(=O)CN(C)C1CCc2ccccc21 (centres undefined) | 20.1 |
| Cc1nc(CO[C@@H]2CN(Cc3cccs3)[C@@H]3COC[C@@H]32)cs1 | -33.3 |
| CC(C)CCNC(=O)C1CCCN1C(=O)Nc1cccc(F)c1 (centres undefined) | -11.4 |
| CCCN1CCCn2nc(CNS(=O)(=O)c3cnn(CC)c3)cc2C1 | 29.1 |
| Cc1nc(N2CCC(CN3CCCC3)CC2)c2cnn(C)c2n1 | 57.2 |
| O=c1c2ccccc2nnn1CN(CC1CCOC1)C1CC1 (centres undefined) | -5.92 |
| CCOCCCC(=O)NCC(c1ccccc1)N1CCc2sccc2C1 (centres undefined) | 27.6 |
| Cc1ccc(OCC(=O)NS(=O)(=O)c2cccnc2)cc1C | 1.48 |
| c1cc(CN2CCc3ncnc(C4CCOC4)c3CC2)ccn1 (centres undefined) | 29.8 |
| O=S(=O)(N1CCOCC1)N1CCCC1Cn1cccn1 (centres undefined) | -5.71 |
| OCCC1(NCc2ccc(-n3cccn3)cc2)CCOCC1 | 12 |
| Cc1nnsc1CN(C)C(=O)CN1CC2(CCNCC2)OC1=O | 51.8 |
| CC(C)c1noc(OCC(=O)N2CCCCC2C)n1 (centres undefined) | -24.9 |
| Cn1ccc(CN2CCC(NC(=O)C3CCCCC3)CC2)cc1=O | 5.907 |
| CCN(C(=O)CN1CCCC1Cc1ccccc1)c1ccccc1 (centres undefined) | 75.7 |
| CN(C)C(=O)N1CCc2c(COCC3CC3)cncc2C1 | 59 |
| Cc1cnn(Cc2cc(F)ccc2F)c1NC(=O)NC1CC1 | 35.6 |

| SMILES | INHIBITION [%] |
| --- | --- |
| CSCCC(=O)N1CCCN(Cc2cnn(C(C)C)c2)CC1 | 4.71 |
| CCOCCNC(=O)c1cccnc1N1CCCC1c1ccccn1 (centres undefined) | -31 |
| CC(NC(=O)COc1cccc[n+]1[O-])C1CC1 (centres undefined) | 76.7 |
| CN(C)CCn1c(=O)oc2ccc(NC(=O)c3cc(Cl)c[nH]3)cc21 | -31.6 |
| CN(CCc1ccccn1)C(=O)Cn1cc(-c2ccccc2)nn1 | 6.23 |
| O=S(=O)(C1CC1)N1C[C@H](Oc2ccccn2)[C@H]2OCCC[C@H]21 | 15.4 |
| CN(Cc1ccco1)Cc1cncc2c1CCN(Cc1ccoc1)C2 | 38.5 |
| O=C1CCC(C(=O)Nc2ccc(=O)n(Cc3ccc(Cl)c(Cl)c3)c2)N1 (centres undefined) | -20.5 |
| Cc1nc(NS(=O)(=O)c2cc(C)c(Br)cc2C)no1 | 49.4 |
| O=c1[nH]c2cn(-c3ccccc3)c(=O)n2[nH]1 | 14.2 |
| O=C1CC2(CCN(CC3CC3)CC2)CN1Cc1cc(F)cc(F)c1 | 69.3 |
| Cc1noc([C@H]2C[C@@H]3CCN(C(=O)c4cccn4C)C[C@H]3O2)n1 | 25.8 |
| CN(Cc1ccc(O)cc1)C(=O)NC1CCCN(c2ncccn2)C1 (centres undefined) | 18.9665 |
| COc1ccc2c(c1OC)Cc1c-2nc(N)c(C#N)c1C1CCOC1 (centres undefined) | 40.5 |
| Cc1ccc(OCC(O)COC2CCOCC2)c(Br)c1 (centres undefined) | -98.4 |
| Nc1cc(N2CCCC(COc3ccc(F)cc3)C2)nc(N)n1 (centres undefined) | 79.5 |
| CCN1CCC(CNCc2cc(OC)ccc2OC)C1 (centres undefined) | 10.1 |
| Cc1cccc(NC(=O)[C@@H]2CCCN2Cc2nnc(C(C)C)n2C)n1 | 24.3 |
| CC1CN(Cc2nnsc2Cl)CCN1c1nccs1 (centres undefined) | 20.2 |
| CC(=O)N1CCCN(C(C(=O)O)c2ccc(C)cc2C)CC1 (centres undefined) | 41.3 |
| Nc1nc(CCC(=O)N2CCOC(CC3CCCCC3)C2)cs1 (centres undefined) | 85.1 |
| c1ccc(-c2noc(CN3CCc4cncnc4C3)n2)nc1 | 72.9 |
| CCn1c(C)nnc1SCCNc1nc(C)nc2c1cnn2C | 26.7 |
| Cc1oc(C(=O)O)cc1S(=O)(=O)Nc1cc(Br)ccc1F | -0.96 |
| CCCn1nc2c(cc1=O)CN(c1ncnc3sccc13)CC2 | 96.2 |
| N#Cc1cc(NC(=O)c2ccncc2)ccc1N1CCC(O)CC1 | 62.3 |
